The full list was thinned out, with hits kept by preference.
KDM5B inh = Primary screen for KDM5B Histone Demethylases FDH-coupled qHTS; Lysine-specific demethylase 5B (Homo sapiens), Q9UGL1; KDM5B demethylase, FDH-coupled NADH fluorescence (FDH is formaldehyde dehydrogenase); Potency, µM (top dose mostly 57.7 µM), most hits filed as inhibitors; 220,000 tested, 2.6% active; active = well fitted inhibition curve with a large enough effect; also: nearly all actives have a fitted effect of over 70% in size
Target sequence (Q9UGL1 whole entry, looked up): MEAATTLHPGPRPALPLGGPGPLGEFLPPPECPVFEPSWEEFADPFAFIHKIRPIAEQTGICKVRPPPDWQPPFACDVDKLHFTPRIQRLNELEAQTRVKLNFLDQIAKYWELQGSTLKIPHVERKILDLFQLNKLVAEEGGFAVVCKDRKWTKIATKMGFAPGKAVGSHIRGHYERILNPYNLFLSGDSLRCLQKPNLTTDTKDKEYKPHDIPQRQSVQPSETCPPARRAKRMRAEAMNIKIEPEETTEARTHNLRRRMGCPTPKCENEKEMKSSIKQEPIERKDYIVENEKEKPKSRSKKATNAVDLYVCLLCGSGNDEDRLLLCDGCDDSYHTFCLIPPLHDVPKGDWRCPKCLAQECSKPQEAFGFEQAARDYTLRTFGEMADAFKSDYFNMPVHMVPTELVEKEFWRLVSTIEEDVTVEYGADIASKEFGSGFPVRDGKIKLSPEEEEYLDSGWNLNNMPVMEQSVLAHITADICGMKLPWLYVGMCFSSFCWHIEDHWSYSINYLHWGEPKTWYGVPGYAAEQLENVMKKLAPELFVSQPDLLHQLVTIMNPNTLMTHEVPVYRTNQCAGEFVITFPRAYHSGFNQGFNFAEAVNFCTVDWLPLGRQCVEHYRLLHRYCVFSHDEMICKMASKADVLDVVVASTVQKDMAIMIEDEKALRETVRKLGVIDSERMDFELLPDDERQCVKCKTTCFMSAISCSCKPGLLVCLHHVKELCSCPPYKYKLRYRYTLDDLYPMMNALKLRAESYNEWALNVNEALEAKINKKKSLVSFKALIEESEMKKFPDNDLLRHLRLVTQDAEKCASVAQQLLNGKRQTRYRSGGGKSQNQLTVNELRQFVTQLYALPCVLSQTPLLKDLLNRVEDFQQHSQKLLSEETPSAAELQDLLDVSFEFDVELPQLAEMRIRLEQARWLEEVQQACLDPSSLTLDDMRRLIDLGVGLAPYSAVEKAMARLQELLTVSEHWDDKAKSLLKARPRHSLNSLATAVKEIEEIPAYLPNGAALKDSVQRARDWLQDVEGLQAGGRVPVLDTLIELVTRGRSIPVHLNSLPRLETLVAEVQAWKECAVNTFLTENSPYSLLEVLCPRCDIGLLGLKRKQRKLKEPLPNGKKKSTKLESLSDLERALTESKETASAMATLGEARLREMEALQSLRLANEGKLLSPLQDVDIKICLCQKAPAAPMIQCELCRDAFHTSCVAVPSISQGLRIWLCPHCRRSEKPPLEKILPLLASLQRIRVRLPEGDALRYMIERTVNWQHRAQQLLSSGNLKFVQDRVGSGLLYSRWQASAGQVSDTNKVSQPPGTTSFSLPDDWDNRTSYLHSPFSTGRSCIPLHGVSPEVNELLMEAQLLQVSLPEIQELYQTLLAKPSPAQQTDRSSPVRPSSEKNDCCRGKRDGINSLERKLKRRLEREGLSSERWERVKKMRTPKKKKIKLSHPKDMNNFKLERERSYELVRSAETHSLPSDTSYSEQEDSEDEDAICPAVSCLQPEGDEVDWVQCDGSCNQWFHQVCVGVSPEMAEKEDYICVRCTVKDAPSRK
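KDM5BΔAP (200 nM final) in 50 mM HEPES pH 7.5, 0.01% Tween-20 was preincubated 10 min at RT with compound over a concentration range. Substrate mix (H3K4me3 12.5 µM, α-KG 25 µM, Fe²⁺, ascorbate, NAD⁺, FDH) was added, and NADH fluorescence change over 30 min gave dose-response curves.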
Large screens that a line does not name were inactive.

FC(F)(F)c1cccc(NC(=S)NCCC(c2ccccc2)c2ccccc2)c1	none
O=C(O)Cn1ncc(=O)c2ccccc21	none
CCC(C(=O)N1CCN(c2cc(C(F)(F)F)ncn2)CC1)c1ccccc1 (configuration not stated)	none
CC1(COc2ccccc2)COc2ccc(C(=O)NCc3cccc(F)c3)cc2N1 (configuration not stated)	KDM5B inh 32µM
Fc1ccc(-c2cccc(CN3CCOCC3)c2)c(Cl)c1	none
COc1cccc(-c2ccc(COc3ccc4c(cnn4CCC(=O)O)c3)cc2)c1F	none
CCc1ccc(C(C)NC(=O)Cn2nc(-c3ccc(F)cc3)oc2=O)cc1 (configuration not stated)	none
CC(Nc1ccc(F)cc1)c1nc(-c2ccco2)no1 (configuration not stated)	none
COc1ccc(-c2ccc3ncc(Nc4ccc(C(N)=O)cc4)n3n2)cn1	none
CC(=O)Oc1ccc2c(c1)O/C(=C\c1cccs1)C2=O	none
Cc1ccc(N=C2NN=C(c3c[nH]c(C(=O)N4CCCC4)c3)CS2)c(C)c1	none
CCOCCn1c(CN2CCN(C(=O)OCC)CC2)nc2c1c(=O)[nH]c(=O)n2C	none
CNC(=O)CCn1ncc2cc(OC3CCc4cccc(-c5c(C)noc5C)c43)ccc21 (configuration not stated)	none
COc1ccc(C(=O)N2CCCN(c3nnc4ccc(Cl)cn34)CC2)cn1	KDM5B inh 22.4µM
CCN(CCNC(=O)c1cc2ccccc2oc1=O)c1cccc(C)c1	none
COC(=O)c1c(C)[nH]c(-c2ccccc2F)c1C1C(=O)Nc2ccccc21 (configuration not stated)	none
COc1cc(NC(=O)Nc2ccc(F)cc2F)c(OC)cc1Cl	none
CC1(c2ccccc2)N(Cc2ncccn2)C(=O)OC12CCN(Cc1cccc(OC(F)(F)F)c1)CC2 (configuration not stated)	none
c1ccc(-c2ccc3ncc(Nc4ccc5c(c4)OCCO5)n3n2)cc1	none
CN(C)S(=O)(=O)N1CCc2c(nc3cc(-c4ccccc4)[nH]n3c2=O)C1	KDM5B inh 22.4µM
CCc1ccccc1-n1c(N)c(C(=O)OC)sc1=S	none
O=C(NCc1ccccc1)c1cnc2n1CCN(CCCc1ccccc1)CC2	none
COc1ccc(-c2ccc3nnc(CNC(=O)c4ccoc4)n3n2)cc1	KDM5B inh 32µM
COc1ccc(-c2ccnc(N[C@H]3CO[C@H]4[C@@H]3OC[C@H]4OC(=O)Nc3cccc(C(F)(F)F)c3)n2)cc1	KDM5B inh 22µM
COc1ccc(NC(=O)N2C[C@@H](F)C[C@H]2C(=O)N2CCCCC2)c(OC)c1	none
COc1ccc(NC(=O)CCn2nc(-c3ccc(C)cc3)c3ccccc3c2=O)cc1C(N)=O	none
COc1ccccc1N1CCN(C(=O)CNC(=O)c2ccc(Cl)cc2Cl)CC1	none
COc1ccc(F)cc1-c1ccc(COc2ccc3c(cnn3CCC(=O)O)c2)cc1	none
COc1ccc(NS(=O)(=O)c2ccc(OCC(=O)NCc3ccccc3OC)c(C)c2)cc1	none
COc1ccc(-c2ccc3c(n2)CN(Cc2csc(C)n2)C(=O)CO3)cc1F	KDM5B inh 35µM
COc1cc(C(=O)N2CC[C@@]3(O)CCN(S(C)(=O)=O)C[C@H]3C2)ccn1	none
CCOc1cc(=O)n2c(c1C(=O)NCc1ccc3c(c1)OCO3)CCCC2	none
CCn1ccc(C(=O)NCc2cccnc2N(C)CCc2ccccn2)n1	KDM5B inh 28.2µM
O=C(c1nc(-c2cccnc2)no1)N1CCN(c2ccc(Cl)cc2)CC1	none
CS(=O)(=O)N(Cc1cccnc1)C1CN(C(=O)CC2CCCCC2)C1	none
Cc1nnnn1CC(=O)NCc1cccnc1N(C)CCc1ccccn1	none
O=c1c2nc(OCc3ccccc3)ccc2ncn1Cc1ccccn1	none
Cc1cc(-c2cc(-c3cccs3)nc3c(C)noc23)ccn1	KDM5B inh 28.2µM
O=C(O)c1cccc(-c2ccc(F)cc2)c1	none
CCN1CCN(S(=O)(=O)c2ccc(NC(=O)CCc3ncc(-c4ccc(F)cc4)o3)cc2)CC1	none
Cc1nc2c(c(-c3ccc(Cl)cc3)n1)CN(C(=O)c1cccnc1)CC2	none
C[S+](=O)([O-])N1CC2(Cc3ccccc31)CN(C(=O)c1ccccc1)C2	none
O=C(NC1CCCCC1)[C@H]1O[C@H](CCN2CCN(Cc3ccccc3)CC2)CC[C@@H]1O	none
CC(=O)Nc1ccc(C(=O)NC2CCN(c3cc(-c4ccccc4)[nH]n3)CC2)cc1	none
CCOc1ccc(NC(=O)CCc2c(C)nc3nc(C)nn3c2C)cc1	none
Cc1cc(C)c2c(C)c(C(=O)Nc3nonc3-c3cccs3)oc2c1	none
CCOC(=O)c1sc(NCCCOC)nc1C(F)(F)F	none
CCc1c(C)nn(CC(=O)N2CCC3(CCNC(=O)CC3)CC2)c1C	none
COc1ccc(-c2ccc3nnc(CNC(=O)CNC(=O)c4ccccc4)n3n2)cc1	KDM5B inh 28µM
CCOC(=O)N1CCC(COc2ccc3c(cnn3CC[S+](C)(=O)[O-])c2)CC1	none
O=C(NCC1(O)CCCNCC1)c1ccc(-n2cnnc2)cc1 (configuration not stated)	none
CC(=O)Nc1ccc(NC(=O)c2cccc(CN3CCCC(C#N)C3)c2)cc1 (configuration not stated)	none
O=C(Cc1n[nH]c(=O)c2ccccc12)N1CCCC1	none
CC(NC(=O)CC1C=CCC1)c1cccs1 (configuration not stated)	none
Cc1nc(N2CCCC2)ncc1C(=O)N1CCN(c2ccc(Cl)cc2)CC1	none
O=C(O)c1ccc(CN2C[C@@H](F)[C@@H](OCc3nc4ncccc4[nH]3)C2)cc1	none
O=C(O)c1ccc(C(F)(F)F)nc1	none
CCc1cccc2c(C(=O)COC(=O)c3ccc(C)s3)c[nH]c12	none
COC(=O)c1ccc(COC(=O)CC23CC4CC(CC(O)(C4)C2)C3)cc1	none
Fc1ccccc1-c1cc2c(ccn2Cc2ccncc2)c(N2CCOCC2)n1	KDM5B inh 28µM
O=C(NCc1ccccn1)c1nc(-c2cccnc2)c2ccccn12	none
CN1CCCCCCN(S(=O)(=O)c2cccs2)CCC1=O	none
Cc1ccc(-n2c(C3CCN(C(=O)c4n[nH]c5c4CCCC5)CC3)n[nH]c2=O)cc1	none
CCc1ccccc1-n1nc(-c2c(C)nc3scc(CC(=O)NCc4ccco4)n3c2=O)cc1C	KDM5B inh 28µM
Cc1noc(C)c1CCC(=O)NC1CCCc2c1[nH]c1ccccc21 (configuration not stated)	KDM5B inh 28µM
COc1ccc(CCNC(=O)CN2C(=O)NC(c3ccc(Cl)cc3)C3=C2COC3=O)cc1OC (configuration not stated)	none
CCCc1nc(Cn2cnc3c2c(=O)n(C)c(=O)n3C)cs1	none
CCN(CC)c1cc(CCC(=O)N2CCC(C)CC2)ccn1	KDM5B inh 25µM
NC(=O)Cn1ccc2cc(OCC3CCN(C(=O)C4CC4)CC3)cnc21	KDM5B inh 35.5µM
CCc1ccccc1NC(=O)Cn1c(C)cc2nc3n(c(=O)c21)CCCCC3	none
CC1(CNC(=O)NCc2ccc(F)cc2)CCOCC1	none
CCN(CC)c1nc(N(C)C)nc(-n2cnc(SCc3ccccc3)n2)n1	none
